# Laboratory results taken from article PMC5540273 (PLoS ONE, 2017).
# Read-outs that look alike come from different tables or passages of the source.
# Experiments:
# FYN = details: concentration: 1 μM, replicates: in singlicate; n = 1
# GAK = details: concentration: 1 μM, replicates: in singlicate; n = 1
# GCN2(Kin.Dom.2,S808G) = tested on: T1, GCN2(Kin.Dom.2,S808G); details: concentration: 1 μM, replicates: in singlicate; n = 1
# T1 construct: gene EIF2AK4
# GRK1 = details: concentration: 1 μM, replicates: in singlicate; n = 1
# GRK2 = tested on: T2, GRK2; details: concentration: 1 μM, replicates: in singlicate; n = 1
# T2 construct: gene ADRBK1
# GRK3 = tested on: T3, GRK3; details: concentration: 1 μM, replicates: in singlicate; n = 1
# T3 construct: gene ADRBK2
# GRK4 = details: concentration: 1 μM, replicates: in singlicate; n = 1
# GRK7 = details: concentration: 1 μM, replicates: in singlicate; n = 1
# GSK3A = details: concentration: 1 μM, replicates: in singlicate; n = 1
# GSK3B = details: n = 1
# [1] = concentration: 1 μM, replicates: in singlicate
# 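Note: KINOMEscan kinase panel screen.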
Compound,%Inh (FYN),%Inh (GAK),"%Inh (GCN2(Kin.Dom.2,S808G))",%Inh (GRK1),%Inh (GRK2),%Inh (GRK3),%Inh (GRK4),%Inh (GRK7),%Inh (GSK3A),%Inh (GSK3B; [1]),%Inh (GSK3B; 1 µM)
Cc1ccc(S(=O)(=O)Nc2ccc(Nc3nccc(Nc4cccc5[nH]ncc45)n3)cc2)cc1 [GSK581271],41%,44%,0%,0%,0%,42%,0%,0%,24%,10%,
Cc1occc1-c1ncc(OC[C@@H](N)Cc2c[nH]c3ccccc23)cc1-c1ccc2[nH]nc(C)c2c1.O=C(O)C(F)(F)F [GSK682037],86%,82%,0%,3%,0%,0%,62%,43%,64%,55%,
O=C(O)C(F)(F)F.O=C(O)C(F)(F)F.O=c1[nH]ccc2nc(N[C@@H]3CCCNC3)nc(Nc3ccc(S(=O)(=O)N4CCOCC4)cc3)c12 [GSK2177277],61%,97.4%,100%,96.6%,72%,88%,92.2%,96%,99.3%,98.2%,
Cl.Cl.NCC(NC(=O)c1cc(-c2ccccc2)c(-c2ccnc3[nH]ccc23)s1)c1ccccc1 (centres unmarked) [GSK1321561],59%,86%,0%,9%,0%,15%,0%,25%,31%,26%,
Cn1cc(-c2ccc3c(c2)CCN3C(=O)Cc2cccc(F)c2)c2c(N)ncnc21 [GSK2603358],0%,16%,33%,0%,0%,36%,0%,0%,4%,12%,
FC(F)(F)c1ccc(/C=C/c2cncnc2Nc2ccc3[nH]c(Cc4ccccc4)nc3c2)cc1 [GW709199],10%,0%,0%,11%,0%,0%,18%,0%,39%,0%,
Oc1cc(Nc2ccnc3cc(I)ccc23)ccc1F [GW552771],62%,85%,8%,0%,0%,65%,10%,0%,17%,0%,
COc1cccc(-c2ccc3c(NC(=O)C4CC4)n[nH]c3n2)c1 [SB-710903],0%,3%,1%,5%,0%,75%,0%,0%,88%,,43%
CC(=O)N1CCN(c2ccc(Nc3nccc(-c4sc(C(C)C)nc4-c4cccc(NS(=O)(=O)c5cccc(Cl)c5)c4)n3)cn2)CC1 [GSK1660437],73%,90.9%,100%,0%,12%,0%,30%,0%,12%,10%,
Cc1ccc(C(=O)Nc2ccc(Nc3ccnc4cc(-c5nccs5)ccc34)cc2O)cc1.Cl [GW494702],25%,10%,0%,17%,0%,41%,17%,0%,0%,7%,
CN(c1ccc(NC(=O)Nc2cc(C(F)(F)F)ccc2F)cc1)c1ccnc(Nc2ccc(S(N)(=O)=O)cc2)n1 [GW809893],83%,0%,0%,17%,13%,0%,25%,6%,68%,12%,
COc1ccc(CNC(=O)NC2CCN(c3ccnc(Nc4ccc(F)cc4)n3)CC2)cc1 [GSK1379788],8%,0%,0%,0%,0%,57%,0%,0%,2%,0%,
CC(=O)Nc1nc2cnc(Nc3cc(NC(=O)c4cccc(C5(C#N)CC5)c4Cl)ccc3C)nc2s1,50%,0%,19%,6%,0%,14%,14%,15%,0%,0%,
O=C(Nc1cccc(-c2nn3ccccc3c2-c2ccnc(Nc3cccc(C(F)(F)F)c3)n2)c1)c1c(F)cccc1F [GSK292658],56%,3%,10%,3%,0%,0%,15%,3%,5%,4%,
CN1CCN(Cc2cccc(-c3ccc4c(Nc5ccc(Oc6ccccc6)cc5)ccnc4c3)c2)CC1 [GW578342],83%,3%,0%,1%,2%,37%,0%,0%,16%,0%,
NCCCC(NC(=O)c1cc(Br)c(-c2ccnc3[nH]ccc23)s1)c1ccccc1.O=C(O)C(F)(F)F.O=C(O)C(F)(F)F (centres unmarked) [GSK1287544],2%,23%,7%,68%,75%,85%,57%,83%,0%,15%,

Compound,%Inh (FYN),%Inh (GAK),"%Inh (GCN2(Kin.Dom.2,S808G))",%Inh (GRK1),%Inh (GRK2),%Inh (GRK3),%Inh (GRK4),%Inh (GRK7),%Inh (GSK3A),%Inh (GSK3B; [1]),%Inh (GSK3B; 1 µM)
O=C(Nc1n[nH]c2nc(-c3ccc(O)cc3)ccc12)C1CC1 [SB-710363],0%,8%,0%,34%,0%,16%,20%,13%,98.8%,,95.6%
CN(C)Cc1ccc(-c2ccc3c(Nc4ccc(Oc5ccccn5)cc4)ccnc3c2)o1 [GW567148],71%,82%,0%,0%,0%,0%,0%,10%,0%,6%,
CSc1cccc2c(-c3ccncn3)c(-c3ccc(F)cc3)nn12 [GW514786],17%,76%,0%,6%,7%,35%,100%,0%,5%,9%,
c1ccc(-c2n[nH]cc2Nc2ccnc3ccccc23)nc1 [GW694077],36%,100%,0%,7%,0%,33%,81%,0%,0%,7%,
Cc1cccc(NC(=O)Nc2ccc(Oc3ncnc4ccn(C)c34)cc2)c1,0%,0%,0%,4%,0%,0%,0%,0%,0%,0%,
c1ccc(-c2cnc3nccnn23)cc1 [AH20685],50%,0%,42%,0%,0%,13%,0%,0%,0%,0%,
O=C(Nc1ccccc1F)NC1CCN(c2ccnc(Nc3ccc(F)cc3)n2)CC1 [GSK1379800],8%,0%,0%,0%,0%,0%,0%,0%,5%,12%,
O=C(Nc1n[nH]c2cc(-c3ccoc3)ccc12)C1CC1 [SB-738481],0%,2%,0%,18%,0%,0%,44%,9%,92.7%,,54%
Cc1ccc(F)c(C(=O)Nc2cccc(-c3nn4ccccc4c3-c3ccnc(Nc4cccc(F)c4)n3)c2)c1F [GSK361061],58%,52%,11%,0%,0%,0%,25%,0%,12%,21%,
Clc1ccc(-c2nn3ncccc3c2-c2ccnc(Nc3ccc4c(c3)OCCO4)n2)cc1 [GW829116],0%,68%,6%,0%,0%,0%,0%,0%,24%,0%,
Fc1ccc(-c2ncn(C3CCNCC3)c2-c2ccnc(Oc3ccc(-c4ccccc4)cc3)n2)cc1 [SB-245391],20%,22%,18%,19%,12%,22%,0%,32%,0%,27%,
COc1cc(Nc2ncc3c(C)nc(-c4cc5ccccc5[nH]4)n3n2)cc(OC)c1OC [GW869516],30%,34%,88%,0%,0%,0%,19%,0%,0%,0%,
Nc1ncc(-c2cccnc2)c2scc(-c3ccc4c(c3)CCN4C(=O)Cc3ccccc3)c12 [GSK683281],32%,23%,75%,0%,0%,0%,22%,0%,24%,29%,
Cl.Cl.NCC(C(=O)Nc1cc(Br)c(-c2ccnc3[nH]ccc23)s1)c1ccccc1 (centres unmarked) [GSK1269851],30%,83%,0%,56%,13%,62%,86%,13%,0%,7%,
COc1ccc(Nc2nccc(N3CCC(NC(=O)Nc4cccc(OC)c4)C3)n2)cc1 (centres unmarked) [GSK1379742],0%,23%,6%,0%,0%,22%,0%,0%,13%,2%,
C[C@@H]1CC[C@@H](C(=O)Nc2ccccc2)CN1c1cc(-c2ccc3c(N)n[nH]c3c2)nc(N)n1 [GSK2286062],25%,19%,0%,0%,0%,10%,0%,0%,0%,0%,
